Data reported in PubChem BioAssay AID720690 (Broad Institute, 2013).
Results with a measured potency or affinity are listed apart. Calls of active or inactive are those of the source.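 The calls were made as follows: active = every repeat run showing a signal drop whose fitted half-maximal concentration is at most twice the top tested concentration; inconclusive = repeat runs disagree, or flat partial drop, or poor fit; inactive = the rest.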

Test: general mammalian cell viability loss – activator set, cherry-pick, cytotoxicity control for miR-122 modulator project, dose response (AID 720690)
Settings: HEK293T viability, CellTiter-Glo luminescence, 48 h; series mostly up to 26 µM
In the case of `CN1C(=O)c2cc(NC(=O)c3cccs3)ccc2OC[C@H]2O[C@H](CC(=O)NCCN3CCCCC3)CC[C@H]21`, the outcome is reported as “inactive”.
With `CC(=O)N1[C@@H](CO)[C@@H](c2ccccc2)[C@@H]1CNC(=O)CN1CCOCC1` the outcome was “inactive”.
In the case of `CCCNC(=O)Nc1ccc2c(c1)C(=O)N(C)[C@@H]1CC[C@H](CC(=O)O)O[C@H]1CO2`, the outcome is reported as “inactive”.
With `CCC(=O)NC[C@H]1[C@H](c2ccc(C3=CCCC3)cc2)[C@H](CO)N1C(C)=O` the outcome was “inactive”.
For `Cc1ccc(C2CC(C(F)(F)F)n3nc(C(=O)NCc4ccco4)cc3N2)cc1` (centres undefined), the outcome was “inactive”.
In the case of `Fc1ccccc1-c1nc(-c2ccncc2)no1`, the outcome is reported as “inactive”.
With `CN1C(=O)c2cc(NC(=O)c3cccc(F)c3)ccc2OC[C@@H]2O[C@@H](CC(=O)NC3CCC3)CC[C@H]21` the outcome was “inactive”.
With `O=C(c1cccnc1)N1C[C@H]2[C@@H](c3ccccc31)[C@H](CO)N2C(=O)Nc1ccccc1` the outcome was “inactive”.
For `COCC(=O)Nc1ccc2c(c1)C(=O)N(C)[C@@H]1CC[C@@H](CC(=O)NC3CCCC3)O[C@H]1CO2`, the outcome was “inactive”.
With `CN1C(=O)c2cc(NC(=O)c3ccc(C(F)(F)F)cc3)ccc2OC[C@H]2O[C@H](CC(=O)O)CC[C@@H]21` the outcome was “inactive”.
In the case of `CC(C)C#Cc1ccc2c(c1)O[C@H](CN(C)C(=O)c1ccncc1)[C@@H](C)CN([C@@H](C)CO)S2(=O)=O`, the outcome is reported as “inactive”.
For `C[C@@H]1CN([C@H](C)CO)S(=O)(=O)c2ccc(C3=CCCC3)cc2O[C@@H]1CN(C)C(=O)Cc1ccncc1`, the outcome was “inactive”.
In the case of `CCN(C[C@H]1[C@H](c2ccccc2)[C@@H](CO)N1S(C)(=O)=O)C(=O)C1CC1`, the outcome is reported as “inactive”.
In the case of `CN1CCN(C(=O)C[C@H]2CC[C@@H]3[C@H](COc4ccc(NC(=O)c5cccs5)cc4C(=O)N3C)O2)CC1`, the outcome is reported as “inactive”.
For `CCC(=O)N1[C@H](CO)[C@H]2c3ccccc3N(C(=O)CC(F)(F)F)C[C@H]21`, the outcome was “inactive”.
For `C[C@@H]1CN([C@@H](C)CO)S(=O)(=O)c2ccc(/C=C/c3ccccc3)cc2O[C@@H]1CN(C)C(=O)c1cccnc1`, the outcome was “inactive”.
In the case of `O=C(c1cccnc1)N1C[C@H]2[C@@H](c3ccccc31)[C@H](CO)N2C(=O)Nc1ccccc1Cl`, the outcome is reported as “inactive”.
With `C[C@H](CO)N1C[C@H](C)[C@H](CN(C)C(=O)C2CCC2)Oc2cc(-c3ccc(C(=O)N(C)C)cc3)ccc2S1(=O)=O` the outcome was “inactive”.
For `O=C(COc1cccc2ccccc12)Nc1nc2ccccc2[nH]1`, the outcome was “inactive”.
In the case of `N#CCc1c(C#N)c(N)nc(N2CCN(S(=O)(=O)c3ccccc3)CC2)c1C#N`, the outcome is reported as “inactive”.
For `CCNC(=O)C[C@H]1CC[C@H]2[C@H](COc3ccc(NS(C)(=O)=O)cc3C(=O)N2C)O1`, the outcome was “inactive”.
For `COCC(=O)Nc1ccc2c(c1)C(=O)N(C)[C@@H]1CC[C@H](CC(=O)NC3CCCC3)O[C@H]1CO2`, the outcome was “inactive”.
For `CCCC(=O)Nc1ccc2c(c1)C(=O)N(C)[C@@H]1CC[C@H](CC(=O)NCC(F)(F)F)O[C@H]1CO2`, the outcome was “inactive”.
For `CN1C(=O)c2cc(NC(=O)C3CC3)ccc2OC[C@@H]2O[C@H](CC(=O)NCCN3CCCC3)CC[C@H]21`, the outcome was “inactive”.
In the case of `C/C=C/c1ccc([C@@H]2[C@@H](CO)N[C@@H]2CN(C(=O)C2CCC2)C(C)C)cc1`, the outcome is reported as “inactive”.
In the case of `C[C@H](CO)N1C[C@H](C)[C@@H](CN(C)C(=O)C2CCOCC2)Oc2cc(C#Cc3ccncc3)ccc2S1(=O)=O`, the outcome is reported as “inactive”.
For `CCCNC(=O)N1C[C@@H]2[C@H](c3ccccc31)[C@H](CO)N2C(=O)C1CCOCC1`, the outcome was “inactive”.
With `O=C(Nc1ccccc1F)N1C[C@H]2[C@@H](c3ccccc31)[C@@H](CO)N2C(=O)C1CC1` the outcome was “inactive”.
For `Cc1cccc(NC(=O)c2sc3nc(-c4ccc(F)cc4)cn3c2C)n1`, the outcome was “inactive”.
For `C/C=C/c1ccc([C@H]2[C@@H](CO)N[C@@H]2CN(CC(C)C)C(=O)c2ccccn2)cc1`, the outcome was “inactive”.
For `COCC(=O)Nc1ccc2c(c1)C(=O)N(C)[C@@H]1CC[C@H](CC(=O)NCc3ccccc3F)O[C@H]1CO2`, the outcome was “inactive”.
For `CNC(=O)C[C@@H]1CC[C@@H]2[C@H](COc3ccc(NC(=O)NC(C)C)cc3C(=O)N2C)O1`, the outcome was “inactive”.
For `Cc1cc(C(=O)Nc2ccc3c(c2)C(=O)N(C)[C@@H]2CC[C@@H](CC(=O)N[C@H](C)c4ccccc4)O[C@H]2CO3)no1`, the outcome was “inactive”.
In the case of `C/C=C/c1ccc([C@@H]2[C@H](CO)N(Cc3ccccn3)[C@H]2CNC(=O)CC)cc1`, the outcome is reported as “inactive”.
For `CN(C[C@H]1N[C@@H](CO)[C@@H]1c1ccc(C2=CCCC2)cc1)C(=O)c1ccccn1`, the outcome was “inactive”.
For `C/C=C/c1ccc2c(c1)O[C@H](CN(C)C(=O)Nc1cccc(F)c1)[C@H](C)CN([C@@H](C)CO)S2(=O)=O`, the outcome was “inactive”.
With `CNC(=O)C[C@@H]1CC[C@@H]2[C@@H](COc3ccc(NC(=O)c4ccccc4OC)cc3C(=O)N2C)O1` the outcome was “inactive”.
In the case of `CN1C(=O)c2cc(NC(=O)c3cccc(F)c3)ccc2OC[C@H]2O[C@H](CC(=O)NC3CCC3)CC[C@H]21`, the outcome is reported as “inactive”.
With `COc1cc(-c2nnc(-c3ccco3)o2)ccc1OCc1ccccc1` the outcome was “inactive”.
